In the supplement of paper PMC6411743:
± gives the standard deviation of the averaged measurements. Of roughly 6,500 targets only a part is listed; those with the largest changes were picked by preference.

Compound: Nc1ncnc2c1ncn2[C@@H]1O[C@H](COP(=O)(O)OP(=O)(O)OP(=O)(O)O)[C@@H](O)[C@H]1O [adenosine triphosphate]
Assay: NP40-soluble protein abundance relative to vehicle (solubility fold change) (ratio); higher = more soluble protein in presence of ATP
In short: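 Data come from three independent experiments in which Dounce-homogenised Jurkat crude lysate was treated at eight concentrations from 0.1 to 10 mM. Treatment ran 10 min at room temperature and then 3 min at 37 °C, after which 0.8% NP40 and benzonase were added for 60 min at 4 °C before ultracentrifugation. The supernatant underwent TMT labelling and LC-MS/MS, and vsn-normalised intensities were expressed as fold change against the detergent-processed vehicle in each replicate.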

Chain of UniProt P05198 (P05198 whole entry): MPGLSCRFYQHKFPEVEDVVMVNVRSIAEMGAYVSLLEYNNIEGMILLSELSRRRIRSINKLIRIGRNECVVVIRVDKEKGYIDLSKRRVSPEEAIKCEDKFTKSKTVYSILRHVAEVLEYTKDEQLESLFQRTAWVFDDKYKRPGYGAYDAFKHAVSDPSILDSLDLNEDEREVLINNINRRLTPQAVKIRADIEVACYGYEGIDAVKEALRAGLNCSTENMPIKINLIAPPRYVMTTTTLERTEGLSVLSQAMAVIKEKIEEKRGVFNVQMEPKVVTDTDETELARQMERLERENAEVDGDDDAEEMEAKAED
Chain of UniProt O95625 (O95625 whole entry): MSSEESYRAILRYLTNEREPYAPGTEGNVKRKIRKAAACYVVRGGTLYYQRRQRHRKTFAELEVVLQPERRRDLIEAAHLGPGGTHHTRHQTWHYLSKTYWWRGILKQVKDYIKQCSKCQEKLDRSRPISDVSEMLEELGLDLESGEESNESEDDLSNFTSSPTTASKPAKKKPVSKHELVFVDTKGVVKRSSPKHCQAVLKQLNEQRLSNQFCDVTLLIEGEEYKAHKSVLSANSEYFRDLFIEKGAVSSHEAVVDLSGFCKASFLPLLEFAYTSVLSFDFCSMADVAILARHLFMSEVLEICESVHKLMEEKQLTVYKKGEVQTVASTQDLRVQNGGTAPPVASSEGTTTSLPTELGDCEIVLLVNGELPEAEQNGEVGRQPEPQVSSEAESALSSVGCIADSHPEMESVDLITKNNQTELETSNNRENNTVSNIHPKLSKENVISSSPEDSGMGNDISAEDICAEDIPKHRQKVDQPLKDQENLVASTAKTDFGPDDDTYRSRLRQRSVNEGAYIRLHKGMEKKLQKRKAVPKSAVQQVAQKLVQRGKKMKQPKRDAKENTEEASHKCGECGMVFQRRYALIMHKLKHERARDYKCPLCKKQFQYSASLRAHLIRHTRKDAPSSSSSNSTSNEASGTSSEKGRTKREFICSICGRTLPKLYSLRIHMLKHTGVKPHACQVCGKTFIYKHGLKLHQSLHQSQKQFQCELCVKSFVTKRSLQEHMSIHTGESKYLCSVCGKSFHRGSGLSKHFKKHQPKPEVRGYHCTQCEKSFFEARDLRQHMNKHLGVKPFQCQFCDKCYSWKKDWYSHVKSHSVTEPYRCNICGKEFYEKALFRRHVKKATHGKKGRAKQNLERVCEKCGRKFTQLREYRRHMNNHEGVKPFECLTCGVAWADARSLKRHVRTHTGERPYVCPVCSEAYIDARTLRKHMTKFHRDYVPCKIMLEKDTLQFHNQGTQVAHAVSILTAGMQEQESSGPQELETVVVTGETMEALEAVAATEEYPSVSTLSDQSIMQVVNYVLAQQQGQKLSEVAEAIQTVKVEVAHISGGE
Chain of UniProt P49761 (P49761 whole entry, looked up): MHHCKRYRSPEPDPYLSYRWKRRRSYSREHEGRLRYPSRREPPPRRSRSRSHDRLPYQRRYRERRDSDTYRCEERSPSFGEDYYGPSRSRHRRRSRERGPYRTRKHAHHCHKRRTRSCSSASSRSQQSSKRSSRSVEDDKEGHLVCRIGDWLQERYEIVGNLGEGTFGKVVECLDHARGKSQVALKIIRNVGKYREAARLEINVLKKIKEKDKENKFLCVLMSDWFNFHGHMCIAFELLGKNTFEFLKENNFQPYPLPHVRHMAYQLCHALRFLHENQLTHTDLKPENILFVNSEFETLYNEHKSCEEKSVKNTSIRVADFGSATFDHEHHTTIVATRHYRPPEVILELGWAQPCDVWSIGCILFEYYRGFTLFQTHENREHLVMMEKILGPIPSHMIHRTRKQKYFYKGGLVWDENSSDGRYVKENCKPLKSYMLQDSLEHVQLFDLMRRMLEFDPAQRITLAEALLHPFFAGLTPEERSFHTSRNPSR
Chain of UniProt O95786 (O95786 whole entry): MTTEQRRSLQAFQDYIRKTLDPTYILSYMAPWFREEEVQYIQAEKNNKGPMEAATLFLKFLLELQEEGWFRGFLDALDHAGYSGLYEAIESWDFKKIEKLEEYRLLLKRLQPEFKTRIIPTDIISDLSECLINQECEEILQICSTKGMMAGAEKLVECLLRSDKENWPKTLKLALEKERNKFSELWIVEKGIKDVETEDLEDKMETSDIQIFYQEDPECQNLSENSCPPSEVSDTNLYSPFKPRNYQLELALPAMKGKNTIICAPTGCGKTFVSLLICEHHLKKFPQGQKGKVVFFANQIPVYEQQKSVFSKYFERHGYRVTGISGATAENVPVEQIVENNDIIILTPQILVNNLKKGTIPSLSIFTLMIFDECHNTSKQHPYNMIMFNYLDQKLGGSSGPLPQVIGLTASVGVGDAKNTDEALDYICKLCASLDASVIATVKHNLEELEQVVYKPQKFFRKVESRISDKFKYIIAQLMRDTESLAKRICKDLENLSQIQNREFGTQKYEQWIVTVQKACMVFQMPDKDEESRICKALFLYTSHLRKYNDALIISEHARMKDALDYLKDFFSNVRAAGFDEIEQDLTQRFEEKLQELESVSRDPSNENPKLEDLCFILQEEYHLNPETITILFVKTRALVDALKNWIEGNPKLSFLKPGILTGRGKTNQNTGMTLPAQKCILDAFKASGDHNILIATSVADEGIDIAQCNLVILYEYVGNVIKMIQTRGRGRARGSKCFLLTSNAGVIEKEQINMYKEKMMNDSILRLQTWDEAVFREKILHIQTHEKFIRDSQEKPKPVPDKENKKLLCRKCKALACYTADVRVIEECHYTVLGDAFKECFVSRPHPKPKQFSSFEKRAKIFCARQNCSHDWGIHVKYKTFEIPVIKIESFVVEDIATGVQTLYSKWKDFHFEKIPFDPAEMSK
Chain of UniProt P50213 (P50213 whole entry, one chain of several): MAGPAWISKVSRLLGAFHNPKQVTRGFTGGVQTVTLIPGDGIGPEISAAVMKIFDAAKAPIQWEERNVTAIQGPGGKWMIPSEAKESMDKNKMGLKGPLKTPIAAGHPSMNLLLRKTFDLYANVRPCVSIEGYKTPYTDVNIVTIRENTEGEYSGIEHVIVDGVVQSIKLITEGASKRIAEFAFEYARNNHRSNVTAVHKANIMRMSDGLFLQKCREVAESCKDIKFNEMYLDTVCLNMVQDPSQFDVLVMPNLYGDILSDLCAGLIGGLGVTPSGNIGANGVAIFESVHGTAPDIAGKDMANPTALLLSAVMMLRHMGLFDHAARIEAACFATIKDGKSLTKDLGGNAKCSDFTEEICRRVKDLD
Chain of UniProt P83369 (P83369 whole entry): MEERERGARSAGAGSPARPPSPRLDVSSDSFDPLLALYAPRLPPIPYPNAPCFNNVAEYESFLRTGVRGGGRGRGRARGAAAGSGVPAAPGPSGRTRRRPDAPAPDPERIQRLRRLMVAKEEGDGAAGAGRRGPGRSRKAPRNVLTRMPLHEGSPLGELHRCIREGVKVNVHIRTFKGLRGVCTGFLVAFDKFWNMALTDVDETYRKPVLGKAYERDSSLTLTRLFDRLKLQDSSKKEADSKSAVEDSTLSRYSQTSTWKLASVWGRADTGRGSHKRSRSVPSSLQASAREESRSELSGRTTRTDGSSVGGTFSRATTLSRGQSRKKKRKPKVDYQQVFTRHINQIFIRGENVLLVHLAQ
Chain of UniProt O94886 (O94886 whole entry): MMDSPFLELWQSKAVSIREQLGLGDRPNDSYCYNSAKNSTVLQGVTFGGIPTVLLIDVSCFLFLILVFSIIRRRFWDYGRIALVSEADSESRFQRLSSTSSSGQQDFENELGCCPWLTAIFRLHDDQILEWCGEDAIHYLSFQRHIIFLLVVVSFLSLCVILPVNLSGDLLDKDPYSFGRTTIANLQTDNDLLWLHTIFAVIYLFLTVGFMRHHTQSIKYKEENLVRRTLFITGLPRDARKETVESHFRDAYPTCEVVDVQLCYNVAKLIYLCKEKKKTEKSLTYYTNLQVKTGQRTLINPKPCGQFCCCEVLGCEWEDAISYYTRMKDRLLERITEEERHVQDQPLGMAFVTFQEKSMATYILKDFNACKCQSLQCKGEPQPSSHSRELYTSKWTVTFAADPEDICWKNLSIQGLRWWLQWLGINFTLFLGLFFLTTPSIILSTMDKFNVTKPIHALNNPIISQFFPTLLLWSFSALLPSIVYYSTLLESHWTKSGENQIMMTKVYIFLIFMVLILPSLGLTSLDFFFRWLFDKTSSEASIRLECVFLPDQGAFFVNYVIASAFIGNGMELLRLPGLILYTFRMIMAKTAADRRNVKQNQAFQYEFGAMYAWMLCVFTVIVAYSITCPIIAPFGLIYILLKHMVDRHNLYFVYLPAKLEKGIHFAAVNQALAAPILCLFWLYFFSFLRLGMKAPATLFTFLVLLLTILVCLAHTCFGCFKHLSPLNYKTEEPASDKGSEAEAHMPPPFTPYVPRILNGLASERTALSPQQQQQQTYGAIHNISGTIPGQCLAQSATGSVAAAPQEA
Chain of UniProt P19623 (P19623 whole entry): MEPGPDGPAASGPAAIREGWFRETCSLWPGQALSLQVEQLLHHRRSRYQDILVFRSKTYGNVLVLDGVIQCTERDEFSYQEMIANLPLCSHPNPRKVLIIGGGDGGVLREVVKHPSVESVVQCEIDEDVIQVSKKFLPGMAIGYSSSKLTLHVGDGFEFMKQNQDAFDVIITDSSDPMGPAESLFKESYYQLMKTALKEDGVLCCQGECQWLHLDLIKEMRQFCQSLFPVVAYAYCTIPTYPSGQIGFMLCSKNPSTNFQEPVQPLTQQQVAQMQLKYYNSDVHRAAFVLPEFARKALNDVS
Chain of UniProt P13995 (P13995 whole entry): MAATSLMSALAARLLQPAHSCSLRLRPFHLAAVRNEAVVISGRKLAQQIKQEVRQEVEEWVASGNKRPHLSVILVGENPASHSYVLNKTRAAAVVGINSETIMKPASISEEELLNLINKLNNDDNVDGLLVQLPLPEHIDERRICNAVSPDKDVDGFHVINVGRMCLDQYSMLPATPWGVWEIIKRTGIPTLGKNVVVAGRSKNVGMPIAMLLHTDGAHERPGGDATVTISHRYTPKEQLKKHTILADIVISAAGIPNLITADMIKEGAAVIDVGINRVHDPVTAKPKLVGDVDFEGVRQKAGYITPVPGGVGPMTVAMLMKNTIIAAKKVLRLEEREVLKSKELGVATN

Target	NP40-soluble protein abundance (concentration: 1mM)	NP40-soluble protein abundance (concentration: 2mM)	NP40-soluble protein abundance (concentration: 4mM)	NP40-soluble protein abundance (concentration: 6mM)	NP40-soluble protein abundance (concentration: 8mM)	NP40-soluble protein abundance (concentration: 10mM)
UniProt P08243|P08243-2|P08243-3	1.1 ± 0.13	1.1 ± 0.12	1.1 ± 0.11	1.03 ± 0.14	1.15 ± 0.12	1.09 ± 0.097
SGPL1 (UniProt O95470)	1.05 ± 0.14	1.03 ± 0.1	1.02 ± 0.086	0.965 ± 0.094	1.07 ± 0.079	1.06 ± 0.075
GAA (UniProt P10253)	0.981 ± 0.012	1.01 ± 0.021	1 ± 0.028	0.972 ± 0.015	0.962 ± 0.055	0.997 ± 0.033
CCNA2 (UniProt P20248)	0.998 ± 0.059	0.977 ± 0.027	0.993 ± 0.017	1.03 ± 0.046	0.9881 ± 0.0022	0.995 ± 0.05
UROS (UniProt P10746)	0.973 ± 0.029	0.988 ± 0.041	0.98 ± 0.061	0.968 ± 0.038	0.95 ± 0.059	0.927 ± 0.054
GCSH (UniProt P23434)	0.985 ± 0.048	0.971 ± 0.024	0.986 ± 0.051	1.03 ± 0.05	0.915 ± 0.051	0.927 ± 0.092
PPT1 (UniProt P50897)	0.942 ± 0.054	0.92 ± 0.019	0.877 ± 0.034	0.957 ± 0.035	0.903 ± 0.016	0.86 ± 0.039
PFN1 (UniProt P07737)	0.941 ± 0.059	0.934 ± 0.049	0.918 ± 0.027	0.92 ± 0.059	0.891 ± 0.015	0.911 ± 0.034
CTDSPL2 (UniProt Q05D32)	1.13 ± 0.11	1.13 ± 0.07	1.27 ± 0.09	1.32 ± 0.082	1.33 ± 0.14	1.47 ± 0.03
UniProt Q00653|Q00653-4	1.006 ± 0.0072	0.99 ± 0.026	0.971 ± 0.025	0.995 ± 0.022	0.965 ± 0.021	0.973 ± 0.012
UniProt Q01082|Q01082-3	0.887 ± 0.029	0.899 ± 0.014	0.928 ± 0.03	1.05 ± 0.037	1.04 ± 0.06	1.07 ± 0.048
PRPF6 (UniProt O94906)	1.31 ± 0.017	1.5 ± 0.12	1.79 ± 0.13	1.97 ± 0.2	2.18 ± 0.15	2.36 ± 0.21
UniProt P28908|P28908-3	0.986 ± 0.073	0.999 ± 0.0037	1.08 ± 0.13	0.992 ± 0.073	0.951 ± 0.041	0.964 ± 0.026
ARL3 (UniProt P36405)	0.978 ± 0.0088	0.944 ± 0.057	0.937 ± 0.057	0.926 ± 0.066	0.945 ± 0.037	0.946 ± 0.049
TMEM63A (UniProt O94886)	0.9962 ± 0.0062	1.016 ± 0.004	1.01 ± 0.023	1.0012 ± 0.00078	0.961 ± 0.024	0.979 ± 0.01
GSTM2 (UniProt P28161)	0.96 ± 0.07	0.952 ± 0.054	0.886 ± 0.043	0.889 ± 0.035	0.911 ± 0.058	0.861 ± 0.056
UniProt P38398|P38398-7|P38398-4|P38398-8	1.02 ± 0.011	1.05 ± 0.071	1.03 ± 0.035	1.03 ± 0.086	1.02 ± 0.081	1.06 ± 0.03
UniProt P51114|P51114-2	1.644 ± 0.0088	1.79 ± 0.041	2.03 ± 0.048	2.17 ± 0.11	2.32 ± 0.039	2.4 ± 0.045
RBM25 (UniProt P49756)	1.21 ± 0.074	1.33 ± 0.12	1.68 ± 0.22	2.25 ± 0.24	2.63 ± 0.34	3.08 ± 0.38
ZBTB11 (UniProt O95625)	1.03 ± 0.057	1.004 ± 0.0071	1.03 ± 0.053	0.949 ± 0.021	0.97 ± 0.015	0.979 ± 0.04

Target	NP40-soluble protein abundance (concentration: 1mM)	NP40-soluble protein abundance (concentration: 2mM)	NP40-soluble protein abundance (concentration: 4mM)	NP40-soluble protein abundance (concentration: 6mM)	NP40-soluble protein abundance (concentration: 8mM)	NP40-soluble protein abundance (concentration: 10mM)
UniProt P49903|P49903-2	1 ± 0.039	0.992 ± 0.02	0.962 ± 0.049	0.979 ± 0.068	0.966 ± 0.052	0.96 ± 0.042
HMGN2 (UniProt P05204)	1.06 ± 0.36	1.27 ± 0.42	1.29 ± 0.44	1.67 ± 0.9	1.55 ± 0.41	2.08 ± 1.5
SFPQ (UniProt P23246)	1.125 ± 0.0082	1.302 ± 0.0053	1.67 ± 0.042	1.72 ± 0.18	1.81 ± 0.11	1.68 ± 0.17
UniProt O96028|O96028-3|O96028-5	1.31 ± 0.054	1.45 ± 0.072	1.54 ± 0.11	1.62 ± 0.12	1.62 ± 0.12	1.74 ± 0.18
UniProt P13674|P13674-2	1.01 ± 0.0016	1.01 ± 0.022	0.994 ± 0.027	1.03 ± 0.054	1.01 ± 0.034	1.04 ± 0.045
IARS (UniProt P41252)	1.1 ± 0.14	1 ± 0.072	0.974 ± 0.058	0.905 ± 0.059	1.05 ± 0.035	0.975 ± 0.078
LSM11 (UniProt P83369)	1.32 ± 0.26	1.26 ± 0.15	1.4 ± 0.17	1.62 ± 0.32	1.46 ± 0.2	1.69 ± 0.4
SRM (UniProt P19623)	1.03 ± 0.12	1.01 ± 0.1	1 ± 0.083	0.929 ± 0.12	0.998 ± 0.071	0.997 ± 0.068
VAMP7 (UniProt P51809)	0.955 ± 0.046	0.958 ± 0.05	0.938 ± 0.028	0.894 ± 0.1	0.943 ± 0.044	0.945 ± 0.044
IDH1 (UniProt O75874)	0.993 ± 0.056	0.988 ± 0.038	0.94 ± 0.052	0.94 ± 0.081	0.957 ± 0.04	0.949 ± 0.027
UniProt Q03933-2|Q03933	0.912 ± 0.029	1.05 ± 0.065	1.05 ± 0.2	1.09 ± 0.17	1.04 ± 0.048	1.01 ± 0.051
UniProt P50750-2|P50750	1.18 ± 0.047	1.26 ± 0.047	1.38 ± 0.018	1.47 ± 0.13	1.64 ± 0.058	1.7 ± 0.1
UniProt P06576|F8W0P7	0.822 ± 0.18	1.04 ± 0.22	0.825 ± 0.21	1.07 ± 0.2	1.05 ± 0.16	0.814 ± 0.21
XPA (UniProt P23025)	0.975 ± 0.021	0.979 ± 0.033	0.965 ± 0.054	1.02 ± 0.027	0.954 ± 0.1	0.968 ± 0.05
TOP1 (UniProt P11387)	1.05 ± 0.019	1.088 ± 0.0094	1.22 ± 0.028	1.42 ± 0.035	1.599 ± 0.0062	1.78 ± 0.074
UniProt O94925|O94925-3	1.02 ± 0.071	0.968 ± 0.035	0.981 ± 0.078	0.944 ± 0.05	0.978 ± 0.061	0.947 ± 0.039
UniProt Q01826|Q01826-2	0.952 ± 0.051	0.96 ± 0.023	0.919 ± 0.039	0.96 ± 0.031	0.928 ± 0.02	0.922 ± 0.011
PRIM2 (UniProt P49643)	1.03 ± 0.057	1.02 ± 0.025	1.02 ± 0.032	1 ± 0.034	1.02 ± 0.028	1.03 ± 0.047
UniProt P56381	2.11 ± 1.8	0.927 ± 0.037	0.827 ± 0.014	1.2 ± 0.39	0.93 ± 0.067	0.875 ± 0.046
DDX58 (UniProt O95786)	1.06 ± 0.097	1.03 ± 0.063	1 ± 0.05	0.978 ± 0.078	1.03 ± 0.056	1.01 ± 0.055

Target	NP40-soluble protein abundance (concentration: 1mM)	NP40-soluble protein abundance (concentration: 2mM)	NP40-soluble protein abundance (concentration: 4mM)	NP40-soluble protein abundance (concentration: 6mM)	NP40-soluble protein abundance (concentration: 8mM)	NP40-soluble protein abundance (concentration: 10mM)
UniProt O75400|O75400-2	1.35 ± 0.075	1.44 ± 0.086	1.65 ± 0.097	2.14 ± 0.13	2.39 ± 0.13	2.62 ± 0.2
RFC3 (UniProt P40938)	1.25 ± 0.036	1.3 ± 0.041	1.31 ± 0.041	1.31 ± 0.039	1.35 ± 0.061	1.36 ± 0.046
UniProt P09471-2	1.04 ± 0.059	0.979 ± 0.043	0.949 ± 0.052	0.975 ± 0.1	0.9637 ± 0.0096	0.969 ± 0.014
EIF2S1 (UniProt P05198)	1.04 ± 0.043	1.05 ± 0.034	1.02 ± 0.027	1.04 ± 0.07	1.06 ± 0.053	1.05 ± 0.051
PHKA2 (UniProt P46019)	0.975 ± 0.071	0.9386 ± 0.0054	0.92 ± 0.033	0.932 ± 0.087	0.95 ± 0.028	0.919 ± 0.029
UniProt P18583|P18583-5|P18583-7|P18583-9	1.28 ± 0.057	1.3 ± 0.075	1.36 ± 0.099	1.49 ± 0.14	1.45 ± 0.095	1.55 ± 0.13
MTHFD2 (UniProt P13995)	1.02 ± 0.018	1.01 ± 0.02	0.995 ± 0.04	1.01 ± 0.043	1.01 ± 0.032	1 ± 0.026
FXR2 (UniProt P51116)	1.68 ± 0.23	1.77 ± 0.15	2.06 ± 0.29	2.24 ± 0.27	2.26 ± 0.3	2.33 ± 0.26
CDKN2D (UniProt P55273)	0.959 ± 0.065	0.928 ± 0.036	0.953 ± 0.046	0.953 ± 0.019	0.951 ± 0.024	0.872 ± 0.045
UniProt P49761|P49761-1|P49761-3	1.317 ± 0.008	1.56 ± 0.035	1.54 ± 0.018	1.43 ± 0.13	1.81 ± 0.23	2.065 ± 0.019
UniProt P60228	0.999 ± 0.024	0.999 ± 0.051	1.08 ± 0.035	1.23 ± 0.063	1.34 ± 0.073	1.49 ± 0.12
UniProt P54274|P54274-2	1.14 ± 0.12	1.27 ± 0.17	1.43 ± 0.17	1.69 ± 0.26	1.58 ± 0.25	1.88 ± 0.35
UniProt P49748|P49748-3	0.997 ± 0.081	0.989 ± 0.064	0.983 ± 0.027	0.934 ± 0.083	0.986 ± 0.015	0.973 ± 0.045
C1QBP (UniProt Q07021)	1.15 ± 0.48	0.69 ± 0.36	1.21 ± 0.26	0.585 ± 0.18	1.19 ± 0.24	0.587 ± 0.2
UniProt Q02078-2|Q02078-6	0.954 ± 0.086	0.939 ± 0.046	0.936 ± 0.065	0.926 ± 0.036	0.907 ± 0.032	0.949 ± 0.048
SAP30 (UniProt O75446)	0.93 ± 0.092	0.952 ± 0.092	0.907 ± 0.073	0.971 ± 0.15	0.96 ± 0.044	0.915 ± 0.13
SPN (UniProt P16150)	0.828 ± 0.17	0.803 ± 0.16	0.812 ± 0.13	0.835 ± 0.14	0.765 ± 0.094	0.71 ± 0.2
P0DN76|Q01081|Q01081-2 (UniProt Q01081+P0DN76)	2.11 ± 0.23	2.14 ± 0.2	2.22 ± 0.17	2.36 ± 0.16	2.27 ± 0.11	2.24 ± 0.17
UniProt P62937|P62937-2	0.914 ± 0.063	1.02 ± 0.05	0.894 ± 0.091	0.992 ± 0.084	0.882 ± 0.11	0.962 ± 0.056
UniProt P50213|H0YLF8	0.98 ± 0.039	0.963 ± 0.04	0.922 ± 0.036	0.95 ± 0.058	0.949 ± 0.057	0.932 ± 0.043
